Values joined by “and” are separate entries in the source; they are usually repeats but may differ in a detail not shown here. Identical values can stand only once. Records with an inconclusive call do not appear. A call without a number means that no potency is given here. The source holds several records for some structures; these can differ, active in one and inactive in another. Active and inactive are the calls of the source. Calls come from the whole dose curve; as a rule, active = well fitted curve in the direction sought with a large enough effect; inconclusive = small, poorly fitted or top-dose-only effect, or another doubt; inactive = no such curve, though single readings can be large; an effect the other way counts as inactive or inconclusive.
How the values were obtained:
[1] = qHTS assay for measurement of the activity of small molecule inhibitors on Zika virus induced Caspase-3 activity in human iPSC derived neural progenitor cells (hNPCs) (AID 1224857); note: nearly all actives have a fitted effect of over 65% in size; note: potency is the fitted concentration of half-maximal effect
In short: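 Human iPSC-derived neural progenitor cells pretreated 1 hr with compounds, then infected with Zika virus (2 FFU/cell) for 6 hours at 37 C. Caspase-3/7 measured by Caspase-Glo luminescence; % inhibition calculated from induction scaled to uninfected (0%) and infected (100%) wells.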

[2] = qHTS assay for measurement of the activity of small molecule inhibitors on Zika virus induced Caspase-3 activity in human astrocytoma cells (AID 1224859); note: potency is the fitted concentration of half-maximal effect
In short: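 SNB-19 astrocytoma cells, 250/well, pretreated 1 h with compounds, then Zika virus at 2 FFU/cell for 6 h at 37 C; Caspase-Glo 3/7 luminescence after 30 min; percent inhibition normalised to uninfected and infected controls.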

[3] = qHTS Screen of the MIPE 4.0 Collection Against Ewings Sarcoma (RDES) (AID 1259252); note: nearly all actives have a fitted effect of over 35% in size; note: potency is the fitted concentration of half-maximal effect
In short: (§1)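 Dose series incubated 48 h with cells in RPMI plus 5% FBS, glutamine and penicillin/streptomycin; cell viability then quantified via CellTiter-Glo.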

[4] = qHTS Screen of the MIPE 4.0 Collection Against Ewings Sarcoma (TC71) (AID 1259253); note: nearly all actives have a fitted effect of over 40% in size; note: potency is the fitted concentration of half-maximal effect
In short: as §1

[5] = qHTS Screen of the MIPE 4.0 Collection Against Ewings Sarcoma (EW8) (AID 1259255); note: nearly all actives have a fitted effect of over 35% in size; note: potency is the fitted concentration of half-maximal effect
In short: as §1

[6] = Identifying Small Molecule Inhibitors of Pancreatic Cancer Stem Cells (SN12C, Adherent) (AID 1259358);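 note: cell survival measured after 48 h of compound exposure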; note: potency is the fitted concentration of half-maximal effect
In short: (§2)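 Endpoint: ATP-based luminescence, 48 h drug exposure. Bortezomib at 9.2 uM final as full-kill control; DMSO vehicle as negative control; activity normalized between vehicle and cell-free wells.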

[7] = Identifying Small Molecule Inhibitors of Pancreatic Cancer Stem Cells (SN12C, Spheroid) (AID 1259360); details: Potency: SN12C spheroid viability; note: potency is the fitted concentration of half-maximal effect
In short: (§3)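 Monolayer and spheroid cultures are compared. Spheroids form over 14 days in stem cell medium on hydrogel-coated low-attachment plates, then are exposed to compound for 48 h before CellTiter-Glo luminescence.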

[8] = Identifying Small Molecule Inhibitors of Pancreatic Cancer Stem Cells (A278, Adherent) (AID 1259361);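 note: viability read after 48 h compound exposure; nearly all actives have a fitted effect of over 35% in size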
In short: as §2

[9] = Identifying Small Molecule Inhibitors of Pancreatic Cancer Stem Cells (Panc1, Adherent) (AID 1259362); details: Potency: viability; note: potency is the fitted concentration of half-maximal effect
In short: (§4)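 After a 4 h attachment period, compounds were pinned into wells and cultures held 48 h under standard incubator conditions. Viability was then measured as CellTiter-Glo luminescence following 10 min at room temperature.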

[10] = P-glycoprotein substrates identified in KB-8-5-11 adenocarcinoma cell line, qHTS therapeutic library screen (AID 1346987); note: nearly all actives have a fitted effect of over 65% in size; note: potency is the fitted concentration of half-maximal effect
In short: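 Steps: plate 500 KB-8-5-11 cells/well in DMEM + 10% FCS (colchicine removed); pin compounds in dose-response; incubate 72 h, 37 degree C, 5% CO2; add CellTiter-Glo, 5 min; read luminescence.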

[11] = NS1 protein of Zika virus - qHTS assay to identify small molecule inhibitors in human HEK 293 cells (AID 1347053); note: nearly all actives have a fitted effect of over 55% in size; note: potency is the fitted concentration of half-maximal effect
In short: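 HEK 293; 20 h pre-culture, 37 C/5% CO2; cpd 1 h pre-infection; ZIKV MR766, MOI = 0.5, 24 h, 37 C; TR-FRET NS1 readout (two anti-NS1 Abs); norm. to no-virus vs infected.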

[12] = qHTS Screen of the MIPE 4.0 Collection Against Ewings Sarcoma (TC32) (AID 1259256); note: potency is the fitted concentration of half-maximal effect; nearly all actives have a fitted effect of over 45% in size
In short: as §1

[13] = Identifying Small Molecule Inhibitors of Pancreatic Cancer Stem Cells (A2780, Spheroid) (AID 1259357); details: Potency: A2780 spheroid viability;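 note: compound exposure lasted 48 h before the ATP luminescence read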
In short: as §3

[14] = qHTS assay to identify small molecule inhibitors of chordoma cells - UCH-2 (AID 1259356); note: series mostly up to about 46 µM
[15] = P-glycoprotein substrates identified in KB-3-1 adenocarcinoma cell line, qHTS therapeutic library screen (AID 1346986); note: nearly all actives have a fitted effect of over 60% in size
In short: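 KB-3-1 parental and colchicine-selected P-gp-overexpressing KB-8-5-11 cells (colchicine omitted during assay), 500 cells/well, dosed in dose-response for 72 h at 37 °C; CellTiter-Glo luminescence. Cytotoxic: curve class -1.1 to -2.4, max response >50%, AC50 < 10 uM.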

[16] = Identifying Small Molecule Inhibitors of Pancreatic Cancer Stem Cells (Panc1, Spheroid) (AID 1259359);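 note: potency is the fitted concentration of half-maximal effect; compound exposure lasted 48 h before reading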
In short: as §4

Row | SMILES | Potency [1] | Potency [2] | Potency [3] | Potency [4] | Potency [5] | Potency [6] | Potency [7] | IC50 (viability decrease) [8] | Potency [9] | Potency [10] | Potency [11] | Potency [12] | Potency [13] | outcome [14] | Potency [15] | Potency [16]
1 | Cc1ccc(-c2ncn(-c3ccc(Nc4nccc(-c5cccc(N6CCOCC6)c5)n4)cc3)n2)cn1 | inactive | inactive | 0.0743 µM (active) | 0.118 µM (active) | 0.0935 µM (active) | 0.059 µM (active) | 0.059 µM (active) | 0.0743 µM (active) | 0.0743 µM (active) | 1.05 µM (active) | 3.72 µM (active) |  |  |  |  | 
2 | O=C(C=Cc1cccnc1)NCCCCC1CCN(C(=O)c2ccccc2)CC1 | inactive | inactive |  | 0.0042 µM (active) | 0.0074 µM (active) | inactive | 0.0021 µM (active) | inactive |  | 0.0166 µM (active) | inactive | 0.0042 µM (active) | inactive |  |  | 
3 | CCC(=C(c1ccccc1)c1ccc(OCCN(C)C)cc1)c1ccccc1 | inactive | inactive | 26.4 µM (active) | 16.6 µM (active) | 20.9 µM (active) |  | 18.7 µM (active) | 23.5 µM (active) |  |  |  |  |  |  |  | 
4 | CN(C)CCCN=c1c2ccccc2n(C)c2[nH]c(=O)n(C)c(=O)c12 | inactive | inactive | 2.64 µM (active) | 10.5 µM (active) | 1.18 µM (active) | 20.9 µM (active) | inactive | 11.8 µM (active) |  |  |  |  | inactive |  |  | 
5 | Cc1ccc(C(N)=O)cc1Nc1nccc(-c2cn(C(C)C)c3cnccc23)n1 | inactive | inactive | 14.8 µM (active) | 8.33 µM (active) | 18.7 µM (active) | inactive |  | 8.33 µM (active) |  | 20.6 µM (active) |  |  |  |  |  | 
6 | Cc1nc2ccc(CN(C)c3ccc(C(=O)N[C@@H](CCC(=O)O)C(=O)O)s3)cc2c(=O)[nH]1 | inactive | inactive | 0.0166 µM (active) | 0.0209 µM (active) | 0.0264 µM (active) |  |  |  |  |  | inactive |  |  | inactive |  | 
7 | COC(=O)C1=C(C)NC(C)=C(C(=O)OCCN2CCN(C(c3ccccc3)c3ccccc3)CC2)C1c1cccc([N+](=O)[O-])c1 (stereo unspecified) | inactive | inactive | inactive | inactive | inactive |  |  |  |  | 20.6 µM (active) and inactive |  |  |  | inactive |  | 
8 | COc1cccc(-c2ccc(NC(=O)C3=C(C(=O)O)CCC3)c(F)c2)c1 | 2.64 µM (active) | 2.35 µM (active) | 14.8 µM (active) | 11.8 µM (active) | 9.35 µM (active) |  |  |  |  |  | 2.09 µM (active) |  |  |  |  | 
9 | COc1ccc(F)c(F)c1C(=O)c1cnc(NC2CCN(S(C)(=O)=O)CC2)nc1N | inactive | inactive | 2.64 µM (active) | 1.18 µM (active) | 3.72 µM (active) |  |  |  |  | 3.72 µM (active) and 4.11 µM (active) | 14.8 µM (active) |  |  |  |  | 
10 | CCCn1c(=O)c2[nH]c(-c3cnn(Cc4cccc(C(F)(F)F)c4)c3)nc2n(CC)c1=O | inactive | inactive | inactive | inactive | inactive |  |  |  |  | inactive | inactive |  |  |  | inactive | 
11 | O=C(CCCCCCNC(=O)c1cnc(N(c2ccccc2)c2ccccc2)nc1)NO | inactive | inactive | 5.9 µM (active) | 5.9 µM (active) | 4.18 µM (active) |  |  |  |  |  | inactive | 5.26 µM (active) |  |  |  | 
12 | COc1cc2c(Nc3ccc(NC(=O)c4ccccc4)cc3)ncnc2cc1OCCCN1CCOCC1 | inactive | inactive | 23.5 µM (active) | 16.6 µM (active) | 1.05 µM (active) |  |  |  |  | inactive |  |  |  |  |  | 
13 | CCOc1cc2ncc(C#N)c(Nc3ccc(F)c(Cl)c3)c2cc1NC(=O)C=CCN(C)C | inactive | inactive |  | 0.132 µM (active) | 0.132 µM (active) | 0.209 µM (active) | 1.48 µM (active) | 20.9 µM (active) |  | 10.5 µM (active) | inactive | 0.132 µM (active) |  |  |  | 16.6 µM (active)
14 | COc1cc2c(NC3CCN(C(C)C)CC3)nc(C3CCCCC3)nc2cc1OCCCN1CCCC1 | inactive | inactive | 7.43 µM (active) | 7.43 µM (active) | 5.9 µM (active) |  |  |  |  |  | inactive | 5.26 µM (active) |  |  |  | 
15 | COc1cc(C)c(Sc2cnc(NC(=O)c3ccc(CNC(C)C(C)C)cc3)s2)cc1C(=O)N1CCN(C(C)=O)CC1 (stereo unspecified) | inactive | inactive | 14.8 µM (active) | 18.7 µM (active) | 3.72 µM (active) |  |  |  |  | inactive |  |  |  |  |  | 
16 | Cc1cn2cc(C(=O)N(C)CCO)cc(N[C@@H]3CCOc4cccc(C)c43)c2n1 | inactive | inactive | inactive | inactive | inactive |  |  |  |  | inactive | inactive |  |  |  | inactive | 
17 | O=C(C=Cc1c(C(=O)O)[nH]c2cc(Cl)cc(Cl)c12)Nc1ccccc1 | inactive | inactive | inactive | inactive | inactive | inactive | inactive |  |  | inactive | inactive |  | inactive |  |  | 

Source: PubChem BioAssay (NCATS)
